How the values were obtained:
Test in all cases: DAPPL (digital affinity profiling via proximity ligation, sequencing); 10 mM Tris-HCl pH 7.5, 50 mM NaCl, 1 mM DTT, 4% glycerol, room temperature, 30 min; GST-TFs on glutathione beads, 16-mer random dsDNA library, 0.1% formaldehyde crosslink after washing; high values mean tight binding
Conditions in all cases: protein: recombinant; tags: N-terminal GST; dsDNA, one strand shown
[1] = target: T1, FLI1 (Homo sapiens, UniProt Q01543 1-452)
T1 sequence: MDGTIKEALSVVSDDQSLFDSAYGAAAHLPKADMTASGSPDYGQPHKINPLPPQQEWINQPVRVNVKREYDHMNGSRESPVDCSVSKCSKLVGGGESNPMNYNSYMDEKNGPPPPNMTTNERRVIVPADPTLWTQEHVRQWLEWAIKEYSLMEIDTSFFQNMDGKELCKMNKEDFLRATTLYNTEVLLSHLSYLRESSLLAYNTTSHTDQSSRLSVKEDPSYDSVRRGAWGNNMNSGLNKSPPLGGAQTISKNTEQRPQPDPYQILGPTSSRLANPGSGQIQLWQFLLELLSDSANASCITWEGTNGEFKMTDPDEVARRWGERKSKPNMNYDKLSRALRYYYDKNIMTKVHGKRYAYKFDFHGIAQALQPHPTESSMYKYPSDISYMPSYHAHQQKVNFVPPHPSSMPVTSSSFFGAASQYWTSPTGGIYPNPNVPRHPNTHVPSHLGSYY
Outline: (§1)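 Human transcription factors carrying a GST fusion were produced in yeast, bound to glutathione beads, tagged with DNA barcodes and pooled together with a tag-only sample. Each pool was held with 200 nmole of a random double-stranded 16-mer DNA library in Tris/NaCl/DTT/glycerol buffer for 30 min at room temperature, then washed, crosslinked in 0.1% formaldehyde, proximity-ligated with BsaI/T4 ligase (1 h, 37 °C), PCR-amplified and sequenced on an Illumina NextSeq500. Binding signal is the read frequency of each hexamer for a given factor divided by its frequency in the tag-only sample.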

[2] = target: T2, ELK1 (Homo sapiens, UniProt P19419 1-428)
T2 sequence: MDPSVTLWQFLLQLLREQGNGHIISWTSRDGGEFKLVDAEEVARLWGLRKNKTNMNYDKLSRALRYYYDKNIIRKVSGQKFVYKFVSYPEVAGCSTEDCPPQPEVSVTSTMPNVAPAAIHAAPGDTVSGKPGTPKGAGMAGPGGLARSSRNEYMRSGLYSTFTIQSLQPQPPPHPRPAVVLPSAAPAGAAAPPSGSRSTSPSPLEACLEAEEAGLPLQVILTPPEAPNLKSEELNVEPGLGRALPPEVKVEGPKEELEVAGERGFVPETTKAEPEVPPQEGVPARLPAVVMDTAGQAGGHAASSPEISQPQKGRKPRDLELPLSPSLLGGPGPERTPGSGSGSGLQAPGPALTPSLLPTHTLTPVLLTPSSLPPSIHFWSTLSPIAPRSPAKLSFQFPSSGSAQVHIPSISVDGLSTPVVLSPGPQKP
Outline: as §1

[3] = target: T3, GABPA (Homo sapiens, UniProt Q06546 1-454)
T3 sequence: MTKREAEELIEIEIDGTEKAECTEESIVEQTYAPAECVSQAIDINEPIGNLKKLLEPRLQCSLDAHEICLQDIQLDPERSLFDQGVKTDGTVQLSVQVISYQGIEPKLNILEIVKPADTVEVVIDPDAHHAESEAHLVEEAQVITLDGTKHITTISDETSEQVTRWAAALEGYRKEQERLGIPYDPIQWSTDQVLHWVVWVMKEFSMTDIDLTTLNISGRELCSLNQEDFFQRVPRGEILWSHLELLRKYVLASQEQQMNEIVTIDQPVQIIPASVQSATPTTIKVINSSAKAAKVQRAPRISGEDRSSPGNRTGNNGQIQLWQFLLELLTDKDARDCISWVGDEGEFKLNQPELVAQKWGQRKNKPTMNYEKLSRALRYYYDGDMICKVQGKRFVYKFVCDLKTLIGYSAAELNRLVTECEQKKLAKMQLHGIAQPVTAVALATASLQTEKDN
Outline: as §1

[4] = target: T4, ERG (Homo sapiens, UniProt P11308 1-479)
T4 sequence: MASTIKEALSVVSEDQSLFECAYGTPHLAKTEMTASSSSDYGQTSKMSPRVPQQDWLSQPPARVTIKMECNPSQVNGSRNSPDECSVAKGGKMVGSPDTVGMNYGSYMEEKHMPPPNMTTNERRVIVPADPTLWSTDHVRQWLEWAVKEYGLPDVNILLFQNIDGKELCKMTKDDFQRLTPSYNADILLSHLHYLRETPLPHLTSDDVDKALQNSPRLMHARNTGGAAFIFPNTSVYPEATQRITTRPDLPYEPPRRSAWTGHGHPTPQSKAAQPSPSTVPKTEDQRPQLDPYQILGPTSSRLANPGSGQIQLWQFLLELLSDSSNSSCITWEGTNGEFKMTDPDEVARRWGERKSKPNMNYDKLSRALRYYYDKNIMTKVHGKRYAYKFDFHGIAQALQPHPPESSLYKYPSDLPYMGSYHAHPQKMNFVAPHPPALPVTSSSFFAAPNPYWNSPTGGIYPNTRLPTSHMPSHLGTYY
Outline: as §1

[5] = target: ELF1 (Homo sapiens, UniProt P32519 1-619)
Chain of ELF1 (P32519 whole entry): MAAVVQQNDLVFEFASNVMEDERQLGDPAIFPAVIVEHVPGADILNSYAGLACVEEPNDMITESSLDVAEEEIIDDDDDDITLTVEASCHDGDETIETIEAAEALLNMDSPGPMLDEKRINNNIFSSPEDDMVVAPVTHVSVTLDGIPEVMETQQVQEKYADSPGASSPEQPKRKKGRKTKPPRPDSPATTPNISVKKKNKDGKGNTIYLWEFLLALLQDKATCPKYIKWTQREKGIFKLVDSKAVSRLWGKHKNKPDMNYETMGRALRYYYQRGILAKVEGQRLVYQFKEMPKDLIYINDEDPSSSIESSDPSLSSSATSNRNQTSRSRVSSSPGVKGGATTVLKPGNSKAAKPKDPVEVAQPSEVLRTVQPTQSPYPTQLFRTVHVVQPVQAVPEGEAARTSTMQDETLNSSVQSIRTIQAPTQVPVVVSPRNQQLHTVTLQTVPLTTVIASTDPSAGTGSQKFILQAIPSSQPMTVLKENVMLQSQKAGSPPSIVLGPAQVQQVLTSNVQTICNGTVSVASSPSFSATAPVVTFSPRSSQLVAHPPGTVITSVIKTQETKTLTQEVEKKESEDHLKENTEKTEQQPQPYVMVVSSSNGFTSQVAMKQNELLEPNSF
Outline: as §1

[6] = target: T5, EHF (Homo sapiens, UniProt Q9NZC4 1-300)
T5 sequence: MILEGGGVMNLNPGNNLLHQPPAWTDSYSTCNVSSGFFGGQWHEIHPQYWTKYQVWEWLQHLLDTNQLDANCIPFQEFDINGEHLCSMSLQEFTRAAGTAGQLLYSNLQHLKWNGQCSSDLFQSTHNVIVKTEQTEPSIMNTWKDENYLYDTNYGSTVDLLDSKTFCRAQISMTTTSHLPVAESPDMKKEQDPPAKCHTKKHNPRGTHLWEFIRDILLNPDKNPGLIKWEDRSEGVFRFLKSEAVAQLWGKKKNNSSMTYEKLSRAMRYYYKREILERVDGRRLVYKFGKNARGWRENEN
Outline: as §1

[7] = target: SPI1 (Homo sapiens, UniProt P17947 1-270)
Outline: as §1

[8] = target: T6, ELK3 (Homo sapiens, UniProt P41970 1-407)
T6 sequence: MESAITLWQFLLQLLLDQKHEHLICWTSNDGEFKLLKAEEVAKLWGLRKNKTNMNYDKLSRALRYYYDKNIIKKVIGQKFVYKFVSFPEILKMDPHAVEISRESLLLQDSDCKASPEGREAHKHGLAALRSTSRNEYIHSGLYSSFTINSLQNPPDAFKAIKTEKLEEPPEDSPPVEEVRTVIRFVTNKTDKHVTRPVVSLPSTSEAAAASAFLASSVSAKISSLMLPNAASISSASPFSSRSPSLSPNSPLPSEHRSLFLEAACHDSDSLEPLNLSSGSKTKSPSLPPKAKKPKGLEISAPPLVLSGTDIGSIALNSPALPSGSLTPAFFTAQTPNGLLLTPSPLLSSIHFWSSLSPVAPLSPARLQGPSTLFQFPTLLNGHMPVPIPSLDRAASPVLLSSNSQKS
Outline: as §1

[9] = target: T7, FEV (Homo sapiens, UniProt Q99581 1-238)
T7 sequence: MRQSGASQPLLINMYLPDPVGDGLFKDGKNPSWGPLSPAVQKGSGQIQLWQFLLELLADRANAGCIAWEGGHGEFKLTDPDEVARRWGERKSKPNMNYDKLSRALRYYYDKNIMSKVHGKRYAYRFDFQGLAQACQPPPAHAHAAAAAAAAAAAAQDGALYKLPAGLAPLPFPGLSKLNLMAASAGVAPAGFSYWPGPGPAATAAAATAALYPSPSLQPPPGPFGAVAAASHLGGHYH
Outline: as §1

[10] = target: ETV5 (Homo sapiens, UniProt P41161 1-510)
Chain of ETV5 (P41161 whole entry): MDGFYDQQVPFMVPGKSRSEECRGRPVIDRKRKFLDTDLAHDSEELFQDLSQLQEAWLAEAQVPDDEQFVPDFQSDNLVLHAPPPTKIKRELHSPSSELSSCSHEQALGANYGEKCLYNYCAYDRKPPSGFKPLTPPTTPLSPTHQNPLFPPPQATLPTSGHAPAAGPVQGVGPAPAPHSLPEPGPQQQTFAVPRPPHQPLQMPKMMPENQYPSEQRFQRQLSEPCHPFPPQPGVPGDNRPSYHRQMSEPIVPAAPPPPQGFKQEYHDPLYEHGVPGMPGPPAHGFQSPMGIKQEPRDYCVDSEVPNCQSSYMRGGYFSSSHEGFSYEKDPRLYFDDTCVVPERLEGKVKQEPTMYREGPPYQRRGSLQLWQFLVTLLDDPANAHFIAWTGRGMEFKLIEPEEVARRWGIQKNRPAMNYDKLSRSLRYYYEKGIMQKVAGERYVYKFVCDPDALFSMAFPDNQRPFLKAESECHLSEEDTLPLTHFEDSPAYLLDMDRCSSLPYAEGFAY
Outline: as §1

[11] = target: T8, SPIC (Homo sapiens, UniProt Q8N5J4 1-248)
T8 sequence: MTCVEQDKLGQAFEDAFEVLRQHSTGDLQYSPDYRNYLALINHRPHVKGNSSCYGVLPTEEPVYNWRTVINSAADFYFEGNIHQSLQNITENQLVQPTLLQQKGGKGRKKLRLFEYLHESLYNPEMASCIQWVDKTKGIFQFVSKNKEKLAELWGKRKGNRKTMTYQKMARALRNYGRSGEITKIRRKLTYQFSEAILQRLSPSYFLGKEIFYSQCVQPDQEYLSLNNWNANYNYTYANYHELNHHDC
Outline: as §1

[12] = target: ELF4 (Homo sapiens, UniProt Q99607 1-663)
Chain of ELF4 (Q99607 whole entry): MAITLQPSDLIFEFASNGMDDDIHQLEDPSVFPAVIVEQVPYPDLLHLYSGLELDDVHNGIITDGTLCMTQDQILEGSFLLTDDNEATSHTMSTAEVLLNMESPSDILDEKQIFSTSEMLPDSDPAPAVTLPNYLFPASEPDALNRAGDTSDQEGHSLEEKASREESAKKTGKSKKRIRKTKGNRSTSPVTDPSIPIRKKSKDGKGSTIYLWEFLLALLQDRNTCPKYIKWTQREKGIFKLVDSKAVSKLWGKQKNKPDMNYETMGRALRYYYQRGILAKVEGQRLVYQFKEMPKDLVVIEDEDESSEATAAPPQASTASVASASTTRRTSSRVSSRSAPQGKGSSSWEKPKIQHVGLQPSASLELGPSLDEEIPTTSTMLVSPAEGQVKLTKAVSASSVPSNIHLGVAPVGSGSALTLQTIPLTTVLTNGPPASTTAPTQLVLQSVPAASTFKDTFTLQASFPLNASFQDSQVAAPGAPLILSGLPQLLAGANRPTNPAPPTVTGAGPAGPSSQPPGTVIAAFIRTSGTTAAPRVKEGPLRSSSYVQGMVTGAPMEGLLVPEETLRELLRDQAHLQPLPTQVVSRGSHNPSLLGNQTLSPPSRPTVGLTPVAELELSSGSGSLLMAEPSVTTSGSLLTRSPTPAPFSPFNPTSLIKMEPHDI
Outline: as §1

[13] = target: T9, ELK4 (Homo sapiens, UniProt P28324-2 1-405)
T9 sequence: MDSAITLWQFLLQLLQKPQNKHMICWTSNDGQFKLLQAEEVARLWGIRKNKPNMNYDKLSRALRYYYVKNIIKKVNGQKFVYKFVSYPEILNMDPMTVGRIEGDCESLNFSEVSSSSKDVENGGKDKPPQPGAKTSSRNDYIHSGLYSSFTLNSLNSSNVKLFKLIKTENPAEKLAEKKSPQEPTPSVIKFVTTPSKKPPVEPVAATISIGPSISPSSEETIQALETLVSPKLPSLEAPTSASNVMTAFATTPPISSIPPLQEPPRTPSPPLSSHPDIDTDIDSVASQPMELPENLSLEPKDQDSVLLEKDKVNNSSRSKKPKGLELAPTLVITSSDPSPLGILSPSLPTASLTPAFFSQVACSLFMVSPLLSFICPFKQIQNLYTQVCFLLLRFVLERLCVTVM
Outline: as §1

[14] = target: T10, ETV2 (Homo sapiens, UniProt O00321 1-342)
T10 sequence: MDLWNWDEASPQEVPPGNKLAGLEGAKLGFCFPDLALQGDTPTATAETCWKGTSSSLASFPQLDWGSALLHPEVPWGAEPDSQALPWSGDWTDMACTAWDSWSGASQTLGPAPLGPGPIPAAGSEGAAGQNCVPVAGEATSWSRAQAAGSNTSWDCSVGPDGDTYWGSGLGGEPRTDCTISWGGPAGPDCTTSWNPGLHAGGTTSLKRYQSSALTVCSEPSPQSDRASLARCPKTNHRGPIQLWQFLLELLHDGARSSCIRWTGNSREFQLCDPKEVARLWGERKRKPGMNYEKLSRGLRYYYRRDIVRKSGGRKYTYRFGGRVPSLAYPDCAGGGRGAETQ
Outline: as §1

[15] = target: T11, ELF3 (Homo sapiens, UniProt P78545 1-371)
T11 sequence: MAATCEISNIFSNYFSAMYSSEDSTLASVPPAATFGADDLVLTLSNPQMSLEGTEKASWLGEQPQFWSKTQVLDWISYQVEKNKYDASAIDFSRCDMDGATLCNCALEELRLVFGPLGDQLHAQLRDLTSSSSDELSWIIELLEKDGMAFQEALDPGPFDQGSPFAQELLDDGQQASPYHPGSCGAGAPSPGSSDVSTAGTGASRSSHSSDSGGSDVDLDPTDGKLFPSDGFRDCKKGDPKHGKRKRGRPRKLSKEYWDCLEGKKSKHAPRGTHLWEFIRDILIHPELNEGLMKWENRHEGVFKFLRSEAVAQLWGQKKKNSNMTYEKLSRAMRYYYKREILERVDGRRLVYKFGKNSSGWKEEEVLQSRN
Outline: as §1

[16] = target: ETV1 (Homo sapiens, UniProt P50549 1-477)
Chain of ETV1 (P50549 whole entry): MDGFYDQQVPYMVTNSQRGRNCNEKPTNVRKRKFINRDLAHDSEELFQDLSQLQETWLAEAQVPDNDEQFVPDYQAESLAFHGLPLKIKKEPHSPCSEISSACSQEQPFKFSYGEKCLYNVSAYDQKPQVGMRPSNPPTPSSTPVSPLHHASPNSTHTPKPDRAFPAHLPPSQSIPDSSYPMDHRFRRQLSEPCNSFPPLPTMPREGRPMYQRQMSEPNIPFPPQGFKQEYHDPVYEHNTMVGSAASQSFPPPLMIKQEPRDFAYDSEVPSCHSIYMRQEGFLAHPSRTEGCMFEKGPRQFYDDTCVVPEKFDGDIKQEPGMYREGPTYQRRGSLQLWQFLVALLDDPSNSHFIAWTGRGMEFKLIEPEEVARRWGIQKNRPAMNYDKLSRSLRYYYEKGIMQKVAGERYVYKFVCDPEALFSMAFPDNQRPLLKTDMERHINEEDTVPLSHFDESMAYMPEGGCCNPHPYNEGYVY
Outline: as §1

[17] = target: SPIB (Homo sapiens, UniProt Q01892 1-262)
Chain of SPIB (Q01892 whole entry): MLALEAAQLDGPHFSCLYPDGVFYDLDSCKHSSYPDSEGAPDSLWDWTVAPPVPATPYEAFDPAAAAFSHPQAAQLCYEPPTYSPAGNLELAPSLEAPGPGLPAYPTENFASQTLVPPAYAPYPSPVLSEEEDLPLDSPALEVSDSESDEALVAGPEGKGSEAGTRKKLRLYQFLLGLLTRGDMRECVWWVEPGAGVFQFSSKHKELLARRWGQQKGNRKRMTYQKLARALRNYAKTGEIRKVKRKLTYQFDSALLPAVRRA
Outline: as §1

Sequence | binding signal [1] | binding signal [2] | binding signal [3] | binding signal [4] | binding signal [5] | binding signal [6] | binding signal [7] | binding signal [8] | binding signal [9] | binding signal [10] | binding signal [11] | binding signal [12] | binding signal [13] | binding signal [14] | binding signal [15] | binding signal [16] | binding signal [17]
GCCCCC | 1.06 fold enrichment (6-mer frequency, TF over GST control) | 1.02 fold enrichment (6-mer frequency, TF over GST control) | 1.15 fold enrichment (6-mer frequency, TF over GST control) | 1.03 fold enrichment (6-mer frequency, TF over GST control) | 1.15 fold enrichment (6-mer frequency, TF over GST control) | 1.13 fold enrichment (6-mer frequency, TF over GST control) | 1.12 fold enrichment (6-mer frequency, TF over GST control) | 1.06 fold enrichment (6-mer frequency, TF over GST control) | 1.13 fold enrichment (6-mer frequency, TF over GST control) | 1.06 fold enrichment (6-mer frequency, TF over GST control) | 1.26 fold enrichment (6-mer frequency, TF over GST control) | 1.11 fold enrichment (6-mer frequency, TF over GST control) | 1.18 fold enrichment (6-mer frequency, TF over GST control) | 1.23 fold enrichment (6-mer frequency, TF over GST control) | 1.2 fold enrichment (6-mer frequency, TF over GST control) | 1.1 fold enrichment (6-mer frequency, TF over GST control) | 
TAGGTC | 1.06 fold enrichment (6-mer frequency, TF over GST control) | 1.03 fold enrichment (6-mer frequency, TF over GST control) | 1.1 fold enrichment (6-mer frequency, TF over GST control) | 1.03 fold enrichment (6-mer frequency, TF over GST control) | 1.01 fold enrichment (6-mer frequency, TF over GST control) |  |  | 1.08 fold enrichment (6-mer frequency, TF over GST control) |  | 1.06 fold enrichment (6-mer frequency, TF over GST control) | 1.11 fold enrichment (6-mer frequency, TF over GST control) | 1.02 fold enrichment (6-mer frequency, TF over GST control) | 1.11 fold enrichment (6-mer frequency, TF over GST control) | 1.14 fold enrichment (6-mer frequency, TF over GST control) | 1.06 fold enrichment (6-mer frequency, TF over GST control) | 1.01 fold enrichment (6-mer frequency, TF over GST control) | 1.01 fold enrichment (6-mer frequency, TF over GST control)
TCACAG | 1.09 fold enrichment (6-mer frequency, TF over GST control) | 1.15 fold enrichment (6-mer frequency, TF over GST control) | 1.1 fold enrichment (6-mer frequency, TF over GST control) |  | 1.06 fold enrichment (6-mer frequency, TF over GST control) | 1.02 fold enrichment (6-mer frequency, TF over GST control) |  | 1.01 fold enrichment (6-mer frequency, TF over GST control) | 1.09 fold enrichment (6-mer frequency, TF over GST control) | 1.07 fold enrichment (6-mer frequency, TF over GST control) | 1.04 fold enrichment (6-mer frequency, TF over GST control) | 1.17 fold enrichment (6-mer frequency, TF over GST control) | 1.04 fold enrichment (6-mer frequency, TF over GST control) | 1.28 fold enrichment (6-mer frequency, TF over GST control) | 1.13 fold enrichment (6-mer frequency, TF over GST control) | 1.05 fold enrichment (6-mer frequency, TF over GST control) | 1.09 fold enrichment (6-mer frequency, TF over GST control)
